Only some compounds are listed: those with a hit (about 9.6% of all), similar ones and a draw of the others.
Insulin prom inh = inhibitors of insulin promoter-driven GFP, primary screen, imaging, TRM-6 cells (human fetal islet line), eGFP reporter, cell count; reporter expression induced with tamoxifen; inhibition, % at 2 µM; 130,000 compounds, 0.9% hits; AID 1273, 2008;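 active means inhibition above the mean plus 3 SD, with well images judged a real hit on visual review, cut at about 60% in these data, passing the limit was not always enough; inconclusive means inhibition over the cutoff but images rejected on review; inactive means inhibition not above the cutoff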
Autophagy HCS = autophagy modulators in MEF cells, primary screen, imaging, high-content, MEF GFP-LC3; MEF GFP-LC3 puncta imaging; test concentration mostly 10 µM; calls only at 10 µM (by protocol); 190,000 compounds, 0.98% hits; AID 463193, 2010;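 active means percentage of spot-positive cells more than 3 SD above its plate mean, without a fluorescence outlier flag or 80% toxicity; inconclusive means no clear call, values can overlap the other calls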;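 further: spot-positive cell cutoff set from DMSO-treated cells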
L major viab = Leishmania major promastigote growth inhibition, primary screen | Leishmania major promastigotes, resazurin fluorescence viability | inhibition, % at 10 µM | 200,000 compounds, 9% hits; in the data active means inhibition above about 50%;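 further: promastigotes grown with compound for 44 hours at 28 °C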
Ins promoter up = insulin promoter activators in MIN6 cells, imaging, high-content screening, mouse beta cells | AID 1625, 2009 | MIN6 insulin promoter-GFP reporter; stronger effect = higher value | z-score at 5 µM | 190,000 compounds, 0.3% hits;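 active means z-score above 3 at 5 µM with at least 500 cells counted in the well; inconclusive means wells under 500 cells, flagged as cytotoxic or low count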
PTEN del growth = growth suppression of PTEN-null HCT116, primary screen, cell-based, CellTiter-Glo; HCT116 PTEN-null viability, 60 h; stronger effect = lower value; viability, % at 10 µM; 140,000 compounds, 1.2% hits; AID 827, 2007;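 active means viability at or below a set limit, 4 SD under the median of all tested compounds, cut at about 3.7% in these data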;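 further: PTEN knockout HCT116 line with beta catenin targeted HCT116 as companion control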
HCT116 bCat-KO = primary screen for growth suppressors in beta-catenin knockout HCT116 cells (colon tumor, human); HCT116 beta-catenin knockout viability, CellTiter-Glo, 60 h; stronger effect = lower value; 140,000 compounds, 1.5% hits; viability, % at 10 µM;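 active means viability at or under a set limit, the compound median less 4 SD, cut at about 6% in these data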;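 further: 0% = Hyamine 1622 control at 20 µM and 100% = untreated cell control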
The depositor's hits bear a star; i = inactive; u = inconclusive; x = no result given; + = active, no number.

SMILES	Insulin prom inh	Autophagy HCS	L major viab	Ins promoter up	PTEN del growth	HCT116 bCat-KO
Cc1c(Cl)c(C(F)(F)F)nn1CC(=O)NN	-36	i	-3	-0.34	x	x
O=C(CNC(=S)NC(=O)c1cccc([N+](=O)[O-])c1)c1ccccc1	6	i	-3	x	94	94
CC(CCc1ccc(O)cc1)NC1C2CC3CC(C2)CC1C3 (centres undefined)	x	i	71*	-1.2	103	86
NC(=S)N/N=C/c1ccc(-c2ccc([N+](=O)[O-])cc2)o1	x	i	13	2.8	x	x
O=C(c1ccc(F)cc1)c1ccc(N2CCCC2)cc1	19	i	15	-0.01	95	80
CC(=O)OCC(OC(C)=O)C(OC(C)=O)C(OC(C)=O)C(=O)Nc1ccc(C)cc1C (centres undefined)	x	i	-4	-0.38	107	99
CCn1c(SCC(=O)NCC2CCCO2)nnc1-c1ccccc1 (centres undefined)	-28	i	-6	1.2	104	95
COCc1nnc(NC(=O)c2ccc(S(=O)(=O)N3CCCc4ccccc43)cc2)o1	x	i	1	0.07	x	x
C/C(=N\NC(N)=S)c1ccc2c(c1)OCCO2	x	x	x	-0.42	x	x
CNC(=O)c1nnsc1S(=O)(=O)c1ccc(Cl)cc1	i	i	59*	0.44	x	x
Cc1cc2ccccn2c1C(=O)c1ccc([N+](=O)[O-])o1	-64	+	99*	0.05	x	x
O=C(NC1CC1)C1CCN(C2CCN(C(=O)CSc3ccccc3)CC2)CC1	x	x	x	0.34	x	x
CN1/C(=C\C=O)C(C)(C)c2ccccc21	-67	i	11	-2.4	x	x
Cc1ccc(O)c(C(=O)CC(=O)c2cccc(F)c2)c1	-152	i	60*	0.09	40	38
CCOC(=O)N1CCC(N2CCCC(CO)(Cc3cccc(OC)c3)C2)CC1 (centres undefined)	-30	i	87*	-0.01	x	x
O=C(OCCCc1ccncc1)c1ccc(S(=O)(=O)N2CCOCC2)cc1	x	i	-6	-0.54	110	99
Cn1cnnc1Sc1cc(N2CCN(S(=O)(=O)c3ccccc3)CC2)ccc1[N+](=O)[O-]	-33	i	4	x	78	73
CC(C)CC(NC(N)=O)C(=O)OCC(=O)Nc1ccc(SC(F)F)cc1 (centres undefined)	-7	i	-6	0.04	x	x
CSc1ccc(/C=N/NC(=O)COc2ccc(Br)cc2Cl)cc1	x	i	-10	0.98	83	91
O=C(CN(c1ccc2c(c1)OCCO2)S(=O)(=O)c1ccccc1)NCC1CCCO1 (centres undefined)	20	i	-4	0.37	99	99
COc1ccc(-c2nnn(CC(=O)N(Cc3ccc(F)cc3)C(C(=O)NC3CCCC3)c3ccc(F)cc3)n2)cc1 (centres undefined)	-25	i	3	x	x	x
Cc1nccn1-c1cc(C(C)(C)C)nc2c(-c3ccccc3)cnn12	4	i	67*	-0.82	89	84
O=C(N/N=C/c1ccc(F)cc1)c1sccc1OCc1ccc(F)cc1	22	i	88*	-0.9	15	14
COCCCN1CCN(C2Cc3ccccc3Sc3ccc(Cl)cc32)CC1 (centres undefined)	-31	i	78*	x	26	23
CN1CCN(CCOc2ccc(Cl)c(Cl)c2)CC1	30	i	98*	-0.05	94	93
SMILES	Insulin prom inh	Autophagy HCS	L major viab	Ins promoter up	PTEN del growth	HCT116 bCat-KO
CCCn1c(CNc2ccccc2O)nc2ccccc21	-327	i	82*	-0.29	48	53
O=C(NCCc1c[nH]c2ccccc12)c1cccc(S(=O)(=O)Nc2ccccc2Cl)c1	x	i	23	-0.56	91	87
COc1cccc(C(=O)/C=C/Nc2ccc(NC(C)=O)cc2)c1	-18	i	-12	-0.14	97	94
CCOC(=O)NC(=O)c1cn(Nc2ncc(C(F)(F)F)cc2Cl)c(=O)[nH]c1=O	x	x	x	0.08	x	x
C[n+]1c2n(c3ccccc31)N=C(c1ccccc1)CS2	31	i	98*	-1.3	14	11
N#Cc1ccc(Oc2nc(C(N)=O)cc(-c3ccccc3)n2)cc1	20	i	-4	0.05	105	99
CCOc1ccc(NC(=O)c2ccco2)cc1	-31	i	-2	0.87	107	102
CC(=O)c1cnc(-c2ccccn2)s1	27	i	-9	-0.29	x	x
Cc1cccc(C(=O)N[C@H](C(=O)Nc2ccc(S(=O)(=O)NC3=NCCCCC3)cc2)C(C)C)c1	x	i	-1	1.2	x	x
COc1ccc(OC)c(C(=O)CSc2nnc(Cc3cccs3)n2CCc2ccccc2)c1	3	i	97*	0.15	74	83
COC(=O)C1=CN(C(C)C)C=C(C(=O)OC)C1c1cccc(OC)c1	-85	i	15	-1.1	69	80
COc1ccccc1-c1cc(C(F)(F)F)nc(N2CCCC2)n1	x	i	14	-0.43	91	87
CCN1/C(=C/C=C/c2oc3ccc(-c4ccccc4)cc3[n+]2CC)Oc2ccc(-c3ccccc3)cc21	i	x	100*	u	x	x
Cc1cccc(Cn2nc(C(C)(C)C)cc2C(=O)Nc2ccc(F)cc2)c1	x	x	x	0.25	x	x
Cc1ccccc1Cn1c(=N)n(CC(=O)c2ccco2)c2ccccc21	x	i	86*	-5	50	48
CN(C)S(=O)(=O)Nc1ccc(Oc2ccccc2)cc1	-136	i	82*	-0.66	85	86
Cc1cccc2cc(C(c3nnnn3C3CCCC3)N3CCOCC3)c(=O)[nH]c12 (centres undefined)	0	i	-1	x	101	99
CC(=O)Nc1ccc(NC(=O)C(C)Oc2ccc(Cl)cc2Cl)cc1 (centres undefined)	-18	i	57*	1.4	x	x
C=CCNc1nc(N)c(C(=O)c2ccc3c(c2)OCO3)s1	x	i	50*	-0.3	68	78
Cn1c(-c2c(N)n(CCc3ccccc3)c3nc4ccccc4nc23)nc2ccccc21	1	+	100*	1.7	47	49
COc1ccc(NC(=O)c2oc3ccc(S(=O)(=O)N4CCC5(CC4)OCCO5)cc3c2C)cc1	x	i	12	-0.17	27	36
O=C(NCCC1=CCCCC1)C(=O)NCC(c1ccco1)N1CCN(c2ccccc2F)CC1 (centres undefined)	-7	i	74*	0.01	28	35
CCN1C(=O)C(CC(=O)Nc2ccc(OC)cc2)N(CCc2ccc(F)cc2)C1=S (centres undefined)	x	i	40	-1.5	x	x
COc1cccc(Nc2ncccc2C(=O)NCc2ccccc2)c1	-134	i	6	0.58	82	95
CCOC(=O)Cc1cc(-c2ccc(O)cc2)nc2ccc3ccccc3c12	x	i	15	-1.1	72	82
Cc1nn(Cc2ccccc2)c2c1C(c1cccnc1)C(C#N)=C(N)O2 (centres undefined)	18	i	20	2.2	81	84

From PubChem
